3T3 cytotox: kills NIH 3T3 cells; Potency, µM (top dose mostly 96.7 µM), for inactives: at the top dose activity change, negative = cytotoxicity, most hits filed as inhibitors; 94,000 tested, 4.3% active; NIH 3T3 viability, CellTiter-Glo ATP luminescence, 48-72 h; also: nearly all actives have a fitted effect of over 55% in size
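Viability of NIH 3T3 cells after 48 or 72 hr compound treatment at 37 °C was assessed by CellTiter-Glo, with luminescence imaged following a 10 min room-temperature step.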
HEK293 tox: kills HEK 293 cells | HEK 293 viability, ATP luminescence (CellTiter-Glo), 48-72 h | Potency, µM (highest dose often 115 µM), for the others: top-dose activity change, negative = cytotoxicity, actives largely listed as inhibitors | AID 1345083 | 94,000 tested, 6.6% active; also: nearly all actives have a fitted effect of over 60% in size
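Pintool-delivered compounds were incubated with HEK 293 cells (250 cells/well) at 37 degree Celsius for 48 or 72 hr. ATP-dependent luminescence (CellTiter-Glo) then reported remaining viable cells.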
Luciferase inh: inhibitors of firefly (Photinus pyralis) luciferase. P08659. purified P. pyralis luciferase, luminescence, biochemical. Potency, µM (highest dose often 115 µM), usual class: inhibitors. 76,000 tested, 2.5% active; also: nearly all actives have a fitted effect of over 65% in size
Target sequence (P08659 whole entry, looked up): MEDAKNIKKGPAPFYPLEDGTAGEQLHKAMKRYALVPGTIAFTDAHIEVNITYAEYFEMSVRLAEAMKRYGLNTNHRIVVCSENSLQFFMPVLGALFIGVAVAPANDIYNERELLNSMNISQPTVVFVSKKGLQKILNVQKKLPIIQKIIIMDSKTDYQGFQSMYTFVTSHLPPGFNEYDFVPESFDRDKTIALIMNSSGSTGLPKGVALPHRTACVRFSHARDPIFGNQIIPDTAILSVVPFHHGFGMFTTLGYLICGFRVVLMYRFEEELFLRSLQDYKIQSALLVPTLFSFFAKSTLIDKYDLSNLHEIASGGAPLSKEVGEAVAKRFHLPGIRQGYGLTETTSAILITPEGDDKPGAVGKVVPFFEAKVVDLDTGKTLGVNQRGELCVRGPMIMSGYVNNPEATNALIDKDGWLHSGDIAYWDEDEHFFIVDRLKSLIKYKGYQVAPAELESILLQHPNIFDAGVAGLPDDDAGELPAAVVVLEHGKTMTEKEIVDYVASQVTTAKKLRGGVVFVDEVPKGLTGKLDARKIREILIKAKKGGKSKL
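Inhibitors were tested against purified firefly luciferase in a biochemical, low-substrate format (both substrates at 10uM) and luminescence measured with a CCD imager.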
hNpr1 antagonist: blocks ANP-stimulated signaling of human Npr1 receptor. P16066. HEK293 hNpr1 GloSensor cGMP, ANP-stimulated luminescence. 76,000 tested, 1.6% active. Potency, µM (highest dose often 46.3 µM), inactives show top-dose activity change, negative = inhibition, hits mostly inhibitors; calls by dose curve; also: nearly all actives have a fitted effect of over 60% in size
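Compound pre-incubated 30 min at room temperature on GloSensor-loaded HEK293 cells stably carrying hNpr1 and the pGS-40F cGMP biosensor. Stimulation uses hNppA at 0.1 nM final; luminescence is taken at baseline and 20 min post-agonist.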
* hit, by the source's call; i = inactive; ? = inconclusive; / = no result given; [ ] = dose if it differs, or a comment. The list is not random: actives were taken first. Their share in the collection is about 11%. Unless noted, calls follow the shape of the dose curve; as a rule, active = well fitted curve in the direction sought with a large enough effect; inconclusive = small, poorly fitted or top-dose-only effect, or another doubt; inactive = no such curve, though single readings can be large; an effect the other way counts as inactive or inconclusive. % is scaled to controls: 0 for no effect and ±100 for the full control effect; potency is read from the fitted curve at half-maximal effect.

SMILES | 3T3 cytotox | HEK293 tox | Luciferase inh | hNpr1 antagonist
CCc1cccc(NC(=O)CN2C(=O)NC3(CCC(C)CC3)C2=O)c1 (stereo not given) | ? | ? | i | 1.2%
COc1ccccc1-c1cnc(Nc2cccc(N[S+](C)(=O)[O-])c2)c2c1CCO2 | 20µM* | 39.8µM* | ? | 31.6µM*
COc1ccc(C(=O)NC2CCN(Cc3cccc(-c4ccccc4OC)c3)CC2)cc1 | ? | 22.4µM* | / | /
Cn1cnnc1CC1CCN(C(=O)c2ccccc2F)CC1 | -18.3% | i | i | -7.4%
COc1ccc(CC(=O)N2C[C@@H]3CCCN4CCC[C@@H]([C@H]34)[C@H]2CCCC(=O)NCC2CC2)cc1 | -30.9% | -35.9% | / | /
O=C(C[C@@H]1CCNC[C@@H]1Cc1cc(-c2ccc(F)cc2)on1)Nc1nccs1 | 100µM* | 100µM* | i | -1.6%[70.6 µM]
COc1ccc(-c2ccc3ncn(-c4ccc(F)cc4F)c(=O)c3n2)cc1OC | ? | ? | i | 0.2%[70.6 µM]
COc1ccccc1-c1ccc(CN2CC3CCC(C2)N3c2ccc(C(F)(F)F)cc2)cc1 | -11.1% | -22.2% | / | /
CCn1cc(S(=O)(=O)N2CCCCC2c2nc(CCOc3ccc(F)cc3)no2)cn1 (stereo not given) | ? | 44.7µM* | i | -18.6%
COc1cccc(Nc2cnc3ccc(-c4cccc(CO)c4)nn23)c1 | ? | ? | i | -16.5%[70.6 µM]
CSCCNC(=O)C1CCCN1c1nccc(Nc2ccc(C)cc2)n1 (stereo not given) | -7.3% | 79.4µM* | / | /
CCn1ncc(NC(=O)Cn2ncc3cc(-c4ccc(C(=O)N(C)C)cc4)ccc32)n1 | -21.3% | 44.7µM* | 6.31µM* | -12.2%
COc1ncccc1-c1cc2c(ccn2CC2CCN(C)CC2)c(N2CCOCC2)n1 | 44.7µM* | 89.1µM* | i | -12.7%[70.6 µM]
O=C(NC1CCCCC1)O[C@@H]1CO[C@H]2[C@@H]1OC[C@@H]2n1nnnc1Sc1ncccn1 | -7.7%[174 µM] | -11.0%[172 µM] | i | 6.2%[70.6 µM]
Cc1[nH]cnc1CSCCn1ccnc1-c1nccn1C | 4.1% | i | i | -0.4%
CC(=O)NC1CCN(C(=O)c2ccc(-c3cccs3)cc2)CC1 | -19.4%[138 µM] | 3.4%[172 µM] | / | /
COc1cc(-c2ccnc3nc(CCC4CCCC4)nn23)cc(OC)c1OC | 5.62µM* | -21.9% | i | -7.3%
CNC(=O)c1cn2c(n1)CN([S+](=O)([O-])c1cccc(C(F)(F)F)c1)CC2 | -28.4% | -24.5% | / | /
CN(Cc1cccc(CCN)c1)Cc1cnn(-c2ccc(F)cc2)c1 | 44.7µM* | ? | i | 1.3%
CC(C)c1ccc(CC(=O)N2CCCc3ncc(C(=O)NCCN4CCCC4)cc32)cc1 | ? | ? | i | 1.3%[70.6 µM]
COc1ccccc1CNC(=O)C[C@@H]1c2nc(-c3cccnc3)sc2C[C@@H]2[C@](C)(CO)[C@H](O)CC[C@]21C | 79.4µM* | ? | i | -10.0%
CC1(C(=O)N2CCN(c3ccccn3)CC2)CCc2cnc(Nc3ccccc3)nc21 (stereo not given) | ? | 112µM* | i | -16.7%[70.6 µM]
Cc1ccc(NC(=O)c2ccc3nc(-c4ccccn4)oc3c2)cc1 | -27.0% | ? | / | /
Cc1ccc(Nc2ccnc(N3CCC(NC(=O)c4ccc(C(F)(F)F)cc4)CC3)n2)cc1 | 12.6µM* | ? | / | /
COC[C@H]1C[C@@H](NCC(C)C)[C@H](O)[C@@H]1O | -0.4%[174 µM] | i | i | 4.3%[70.6 µM]
SMILES | 3T3 cytotox | HEK293 tox | Luciferase inh | hNpr1 antagonist
COc1cccc(-c2ccc(C(=O)N3CCC(N[S+](=O)([O-])c4c(C)noc4C)CC3)cc2)c1 | ? | 22.4µM* | / | /
Cc1cc(Cl)ccc1S(=O)(=O)N1CCC(Oc2ccc(C(N)=O)cn2)CC1 | ? | 25.1µM* | i | ?
CCOC(=O)C1CCN(C(=O)c2ccc3oc(-c4ccnc(Cl)c4)nc3c2)CC1 | -15.8% | -12.8% | / | /
O=C1CCN(C(=O)COc2ccc(F)cc2)CCCC(c2nc(-c3cccnc3)no2)CCN1 (stereo not given) | -18.2% | -3.8% | i | -0.4%
O=C1CC2(CCN(C(=O)c3ccc(C(F)(F)F)cc3)CC2)Oc2cc(Cl)ccc21 | 25.1µM* | 35.5µM* | i | -20.4%
COc1cccc(-c2cc3c(=O)n(CCNC(=O)Cc4cccc(F)c4)ccn3n2)c1 | ? | ? | 11.2µM* | -2.5%
Cc1ccc(Nc2ccnc(N3CCCC3C(=O)NCC3CC3)n2)cc1 (stereo not given) | -8.4% | 35.5µM* | / | /
COc1ccccc1Nc1ncc2c(n1)CN(C(=O)Cc1cccc(F)c1)CCN2 | ? | ? | i | 2.1%[70.6 µM]
c1ccc2c(c1)CCCN2CCCNc1ncncn1 | ? | ? | i | -1.7%
COc1cccc(CN2CC[C@H](c3nc4ccccc4[nH]3)C2)c1 | -17.9%[138 µM] | ? | i | 2.5%[70.6 µM]
O=C(NCc1ccc(C(F)(F)F)cc1)C1CCN(C(=O)c2ccc(-c3cccs3)cc2)CC1 | 7.08µM* | 31.6µM* | / | /
Cc1ccccc1-c1ccc2c(n1)CN(Cc1ccccc1)C(=O)CO2 | ? | ? | i | -3.5%[70.6 µM]
COc1cc2c(cc1OC)C(CNC(=O)CC(C)C)N(C(=O)Nc1ccccc1)CC2 (stereo not given) | -0.9% | -0.8% | i | 1.4%
O=C(Cc1ccccc1)NCC1CN(Cc2ccc3[nH]ccc3c2)CC12CN(c1ccccc1)C2 (stereo not given) | 22.4µM* | 39.8µM* | i | -5.5%
COc1ccc2c(c1)CCN=C2C[C@H]1CN(C(=O)C(C)(C)C)CC[C@H]1CC(=O)O | ? | 112µM* | i | -9.7%[70.6 µM]
O=C(NC1CCCN(c2cc(-c3ccc(Cl)cc3)[nH]n2)C1)c1ccccn1 (stereo not given) | ? | 44.7µM* | 39.8µM* | -1.7%
O=C1NC2(CCCN(Cc3ccccc3C(F)(F)F)C2)Oc2ccccc21 (stereo not given) | ? | 44.7µM* | i | -7.4%
O=C(C1CCCN1C(=O)Cc1ccc(F)cc1)N1CCC(N2CCOCC2=O)CC1 (stereo not given) | -17.7% | -1.3% | / | /
O=C(NCc1ccccc1F)c1ccc2oc(-c3ccncc3)nc2c1 | -35.1% | ? | / | /
O=C(NCc1ccc(F)cc1)C1CCCN(c2nccc(Nc3ccccc3F)n2)C1 (stereo not given) | 28.2µM* | ? | / | /
COc1ccc(-c2noc([C@@H]3C[C@H](NCc4ccc(N(C)C)cc4)CN3C)n2)cc1 | 50.1µM* | 35.5µM* | 63.1µM* | -15.5%[70.6 µM]

Compound activity: PubChem, National Center for Advancing Translational Sciences (NCATS)
